In PubChem BioAssay (NCI) one finds growth data, which are given here for 8 molecules.

Test systems include SR leukemia; RPMI-8226 leukemia; OVCAR-8 ovarian; OVCAR-5 ovarian; OVCAR-4 ovarian; SK-OV-3 ovarian; IGROV1 ovarian; HS 578T breast; NCI/ADR-RES ovarian; T-47D breast; BT-549 breast; MDA-MB-435 melanoma; SW-620 colon; MCF7 breast; HCT-116 colon; HCC-2998 colon; KM12 colon.
Common to all, as to test: NCI-60 one-dose screen, 48 h (100 = growth as untreated, 0 = no growth, -100 = all killed)
Holding throughout (settings): 10 µM unless noted

About 83,000 compounds went through this panel and 20% of them were active in at least one assay; those are over-represented in the sample as a whole.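 Method: cells in 96-well plates; compound added at one concentration; 48 h incubation; percent growth measured; values under 10 scored active.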 A number with no mark means an inactive call. The source made the active and inactive calls.

Turning to `CCNC(=O)N1CCc2cc(OC)c(OCCc3ccc(OC)c(N)c3)cc2C1c1ccc(C)cc1C` (configuration not stated), the growth was 15.3% in the assay with SR leukemia; 20.1% with RPMI-8226 leukemia; 24.4% in the assay with OVCAR-8 ovarian; 33.5% with OVCAR-5 ovarian; 57.6% with OVCAR-4 ovarian; 52.8% in the assay with SK-OV-3 ovarian. Moreover, the growth in the assay on IGROV1 ovarian is 21.4%; in the assay with HS 578T breast, 11.7%; in the assay on NCI/ADR-RES ovarian it was 17.9%; in the assay with T-47D breast it was 65.8%; in the assay on BT-549 breast, -10.9% (active); with MDA-MB-435 melanoma it was 13.4%. Besides, the growth was 23.2% in the assay on SW-620 colon; 17.2% in the assay on MCF7 breast; 9.82% (active) with HCT-116 colon; 20.6% with HCC-2998 colon; 12.5% with KM12 colon.

Regarding `Cc1ccc2c(c1)C13C(=C2Br)CCCN1C(=O)c1ccccc13` (configuration not stated), the growth in the assay on SR leukemia was 47.2%; with RPMI-8226 leukemia, 80.4%; with OVCAR-8 ovarian it was 99.5%; in the assay with OVCAR-5 ovarian, 96.6%; in the assay on OVCAR-4 ovarian it was 91.8%; in the assay with SK-OV-3 ovarian, 96.2%. Moreover, the growth in the assay on IGROV1 ovarian was 88.5%; in the assay with HS 578T breast, 94.3%; with NCI/ADR-RES ovarian, 88.4%; in the assay on T-47D breast, 86.8%; in the assay with BT-549 breast, 104%; in the assay with MDA-MB-435 melanoma, 54.8%. Also, the growth in the assay with SW-620 colon is 93.7%; in the assay with MCF7 breast it was 74.3%; in the assay with HCT-116 colon, 96.5%; in the assay with HCC-2998 colon, 113%; in the assay on KM12 colon it was 91.5%.

Regarding `CC(C)(C)c1ccc(-c2nnc(-c3nc4ccccc4nc3Cl)o2)cc1`, the growth in the assay with SR leukemia is 91.3%; in the assay with RPMI-8226 leukemia it was 65.9%; in the assay on OVCAR-8 ovarian, 84.2%; with OVCAR-5 ovarian, 99.1%; in the assay with OVCAR-4 ovarian, 82.2%; with SK-OV-3 ovarian, 95.9%. Also, the growth in the assay with IGROV1 ovarian was 72.5%; in the assay with HS 578T breast, -8.86% (active); with NCI/ADR-RES ovarian, 82.5%; in the assay on T-47D breast, -70.5% (active); in the assay with MDA-MB-435 melanoma, 69%; with SW-620 colon, 66.2%. The growth in the assay on MCF7 breast was -65.9% (active); with HCT-116 colon, 14.2%; in the assay on HCC-2998 colon, 98.5%; in the assay on KM12 colon it was 65.8%.

Consider `CCCn1cnc2c(c1=N)C(c1ccc(Cl)cc1)c1sc3c(CC)cccc3c1O2` (configuration not stated), for which the growth in the assay with SR leukemia was 24.2%; with RPMI-8226 leukemia, -5.3% (active); in the assay with OVCAR-8 ovarian, 20.5%; in the assay with OVCAR-5 ovarian it was 29%; with OVCAR-4 ovarian, 89.1%; with SK-OV-3 ovarian, 29.7%. Also, the growth is 18.4% in the assay with IGROV1 ovarian; 4.18% (active) in the assay with HS 578T breast; 10.4% in the assay on NCI/ADR-RES ovarian; 10.2% in the assay with T-47D breast; 41.3% in the assay with BT-549 breast; -35.4% (active) in the assay with MDA-MB-435 melanoma. For the same molecule, the growth was 25.5% with SW-620 colon; 17% in the assay with MCF7 breast; 12.1% with HCT-116 colon; 17.8% in the assay on HCC-2998 colon; 15.6% with KM12 colon.

Take `COc1cccc2c1CN(C(=O)c1ccc(O)c(C(=O)N3Cc4ccc(OCCC[P+](c5ccccc5)(c5ccccc5)c5ccccc5)cc4C3)c1)C2`: the growth in the assay with SR leukemia was 35.3%; with RPMI-8226 leukemia, 26.2%; in the assay on OVCAR-8 ovarian it was 79.5%; with OVCAR-5 ovarian, 123%; in the assay with OVCAR-4 ovarian, 84%; with SK-OV-3 ovarian, 112%. In addition, the growth with IGROV1 ovarian was 43.9%; with HS 578T breast, 49.5%; in the assay with NCI/ADR-RES ovarian, 103%; in the assay on T-47D breast it was 37.6%; with BT-549 breast, 65.9%; in the assay with MDA-MB-435 melanoma, 32%. Moreover, the growth is 70.5% with SW-620 colon; 17.9% with MCF7 breast; 80.8% in the assay on HCT-116 colon; 47.9% with HCC-2998 colon; 44.4% with KM12 colon.

As to `Nc1nc(-c2cccc([N+](=O)[O-])c2)c(N=Nc2ccc(Br)cc2)s1`, the growth in the assay with SR leukemia was 50.7%; with RPMI-8226 leukemia, 15%; in the assay on OVCAR-8 ovarian, -28.7% (active); in the assay on OVCAR-5 ovarian, -12.1% (active); with OVCAR-4 ovarian, -33.2% (active); with SK-OV-3 ovarian, -83.7% (active). Besides, the growth in the assay with IGROV1 ovarian is -13.3% (active); with HS 578T breast, 0.349% (active); with NCI/ADR-RES ovarian, -21.7% (active); in the assay with T-47D breast, -26.9% (active); in the assay on MDA-MB-435 melanoma, 0.572% (active); with SW-620 colon, -34.5% (active). Further, the growth with MCF7 breast is 7.63% (active); in the assay with HCT-116 colon, -76.6% (active); in the assay on HCC-2998 colon it was -31.6% (active); in the assay with KM12 colon, 15.4%.

On to `Cc1ccc(C(=O)NN2C(=O)/C(=C/C=C/c3ccco3)SC2=S)cc1`, for which the growth with SR leukemia is 84.5%; in the assay with RPMI-8226 leukemia, 102%; with OVCAR-8 ovarian, 99.7%; in the assay with OVCAR-5 ovarian it was 100%; in the assay on OVCAR-4 ovarian, 92.8%; in the assay on SK-OV-3 ovarian it was 107%. Moreover, the growth in the assay with IGROV1 ovarian is 98.4%; with HS 578T breast, 96.5%; with NCI/ADR-RES ovarian it was 97.5%; with T-47D breast, 95.4%; in the assay on MDA-MB-435 melanoma, 90.7%; in the assay on SW-620 colon, 106%. In addition, the growth in the assay on MCF7 breast was 82%; in the assay with HCT-116 colon, 98.2%; in the assay on HCC-2998 colon, 107%; with KM12 colon, 102%.

As to `O=S(=O)(NC1c2ccccc2C[C@H]1O)c1ccc(Cl)cc1Cl` (some centres not stated), the growth in the assay with SR leukemia is 87.2%; in the assay on RPMI-8226 leukemia, 107%; in the assay on OVCAR-8 ovarian, 98.4%; in the assay on OVCAR-5 ovarian, 102%; in the assay on OVCAR-4 ovarian, 97.4%; with SK-OV-3 ovarian, 97.3%. Also, the growth was 99.2% in the assay on IGROV1 ovarian; 93.7% in the assay on HS 578T breast; 99.5% with NCI/ADR-RES ovarian; 93.7% in the assay with T-47D breast; 94.1% in the assay with MDA-MB-435 melanoma; 102% with SW-620 colon. The growth was 95.5% with MCF7 breast, 98.1% in the assay on HCT-116 colon, 97% with HCC-2998 colon and 96.3% in the assay on KM12 colon.
